Source: PubChem BioAssay (NCI)
Compounds without any hit were thinned out: in the full panel of roughly 83,000, 20% have a hit.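 Testing used 96-well plates and a 48-hour single-concentration exposure. Example: -40 means 40% of the starting cells died.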 Activity calls are given as the source filed them. Rule for the calls: active = growth percent below 10; inactive = the rest.

Test system: NCI-H460 lung
Assay: NCI-60 one-dose screen, 48 h (100 = growth as untreated, 0 = no growth, -100 = all killed)
Conditions: 10 µM unless noted

Structure (SMILES)	growth
Cc1nn(-c2ccccc2)c(Cl)c1/C=C/C(=O)c1ccc(F)cc1	98% (inactive)
COc1cc2oc(-c3cccc(C(=O)Nc4ccc(Br)cc4)c3)cc(=O)c2c(OC)c1OC	36.2% (inactive)
CC1=C(C(=O)/C=C/c2c[nH]c3ccccc23)C(c2ccccc2)NC(=S)N1 (stereo not drawn)	99.6% (inactive)
CCCCCN1C=C/C(=C\C(=O)N(C)c2ccc(Oc3ccccc3)cc2)c2ccccc21	92% (inactive)
Cn1cc(-c2nc(-c3c[nH]c4c(Cl)nccc34)cs2)c2cc(Br)ccc21	80.2% (inactive)
COc1ccc(/C=C2\Oc3cc(OCCCN4CCCCC4)ccc3C2=O)cc1OC	89% (inactive)
Cc1cc2nc3c4cc(C=O)ccc4n(CCN(C)C)c3nc2cc1C	0.703% (active)
S=c1cc(S)c2cc(Br)ccc2[nH]1	99.4% (inactive)
O=C(/C(=C\c1ccc([N+](=O)[O-])cc1)S(=O)Cc1ccc(Cl)cc1)c1ccc(Cl)cc1 (stereo not drawn)	76.3% (inactive)
COc1cc(CC(=O)c2ccc(O)c(OC)c2)ccc1O	100% (inactive)
O=C(NCCc1ccccc1)Nc1ccc2cc3ccc(NC(=O)NCCc4ccccc4)cc3nc2c1	16.8% (inactive)
C=C(C)[C@@H]1CC[C@]2(C(=O)N3CCN(C)CC3)CC[C@]3(C)[C@H](CC[C@@H]4[C@@]5(C)C/C(=C/c6cccnc6)C(=O)C(C)(C)[C@@H]5CC[C@]43C)[C@@H]12	44.3% (inactive)
COc1cc2nc(-c3ccc(Cl)cc3)cc(OCCCN3CCC(O)CC3)c2cc1OC	23.8% (inactive)
